# Compound activity as filed in PubChem BioAssay.
# Shown are actives, neighbours in structure and some others; about 11% of the full set was active somewhere.
# ALDH1A1 block – ALDH1A1 (human) enzyme inhibition | P00352 | Purified ALDH1A1, NADH fluorescence, propionaldehyde substrate | Potency, µM (top dose mostly 75.3 µM), most hits filed as inhibitors | 220,000 tested, 7.3% active | AID 1030
# Target sequence (P00352 whole entry, looked up): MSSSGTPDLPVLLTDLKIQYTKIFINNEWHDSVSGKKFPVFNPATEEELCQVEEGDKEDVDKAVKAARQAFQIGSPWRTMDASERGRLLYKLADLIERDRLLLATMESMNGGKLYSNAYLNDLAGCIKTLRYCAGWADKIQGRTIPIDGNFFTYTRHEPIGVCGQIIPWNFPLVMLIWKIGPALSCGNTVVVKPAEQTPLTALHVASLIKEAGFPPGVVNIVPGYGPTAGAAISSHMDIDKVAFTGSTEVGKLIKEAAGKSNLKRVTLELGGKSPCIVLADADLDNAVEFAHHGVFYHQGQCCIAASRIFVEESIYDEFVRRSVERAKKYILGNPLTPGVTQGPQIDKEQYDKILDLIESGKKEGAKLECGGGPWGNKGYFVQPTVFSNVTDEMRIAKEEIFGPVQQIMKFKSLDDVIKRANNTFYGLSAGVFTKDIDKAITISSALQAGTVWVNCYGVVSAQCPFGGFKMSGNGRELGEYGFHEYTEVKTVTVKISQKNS
# HTT ATP protect – Huntington cell model cytoprotection by ATP luminescence; PC12 HTT-Q103 induced, cytoprotection, ATP luminescence, 40 h; Potency, µM (highest dose often 56.4 µM), usual class: activators; 230,000 tested, 0.14% active; AID 1471; active means well fitted curve in the direction sought with a large enough effect; inconclusive means small, poorly fitted or top-dose-only effect, or another doubt; inactive means no such curve, though single readings can be large; an effect the other way counts as inactive or inconclusive; further: nearly all actives have a fitted effect of over 45% in size
#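 ATP quantification (ATPlite) reports survival of PC12 cells in which tebufenozide, 100 nM final, switches on Htt exon 1 with 103 glutamines linked to GFP; compounds are titrated.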
# RGS12 GoLoco inh – inhibitors of human Gai1-RGS12 GoLoco interaction (red fluorophore); P63096; Gai1:RGS12 GoLoco peptide FP, rhodamine, 10 min; Potency, µM (titrated, usually from 61.6 µM), most hits filed as inhibitors; 230,000 tested, 0.44% active; AID 880; active means well fitted inhibition curve with a large enough effect, not every such curve was filed as active; inactive means no such curve, though single readings can be large or run the other way; further: nearly all actives have a fitted effect of over 30% in size
# HTT aggregate – mutant huntingtin aggregation inhibition; Potency, µM (series often up to 46.1 µM), usual class: inhibitors; 220,000 tested, 1.1% active; AID 1688; PC12 HttQ103-GFP aggregates, Acumen cytometry, 40 h; active means well fitted curve in the direction sought with a large enough effect; inconclusive means small, poorly fitted or top-dose-only effect, or another doubt; inactive means no such curve, though single readings can be large; an effect the other way counts as inactive or inconclusive; further: nearly all actives have a fitted effect of over 60% in size
#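 Ecdysone-promoter PC12 model expressing HTT exon 1 Q103 fused to GFP, induced by tebufenozide at 100 nM final. Compounds titrated; aggregates sized 1–25 µm scored on a 488 nm laser cytometer.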
# PNC assembly inh – inhibitors of perinucleolar compartment assembly. 140,000 tested, 3.1% active. activity change (PNC), negative = inhibition, % at 10 µM. PC3M PTB-GFP, PNC prevalence imaging, 16 h; active compounds read low. AID 2417;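 active means readout at or below -70, meaning at least 70% loss of cells showing the perinucleolar compartment, a nuclear body marking cancer cells; inconclusive means readout between -30 and a set limit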
#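 Compounds are pinned in duplicate onto adhered PC3M cells stably expressing GFP-tagged PTB and incubated 16 h at 37 C. Cells are then fixed, nuclei stained with Hoechst, and PNC-positive cells counted.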
# HPGD block – HPGD (human) dehydrogenase inhibition | purified HPGD, NADH fluorescence kinetic, PGE2 substrate | Potency, µM, most hits filed as inhibitors | P15428 | 150,000 tested, 4.3% active
#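 20 nM HPGD preincubated 15 min at room temperature with compound in 50 mM Tris-HCl pH 8, 0.01% Tween 20. Started with 1 mM NAD+ and 30 uM prostaglandin E2; NADH fluorescence (360/450 nm) read 5 times over 30-s intervals, last minus first.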
# A number is an active result; i = inactive; ? = inconclusive; nt = no result given; [ ] = another dose, or the depositor's remark. Unless noted, the call rests on the fitted dose curve; in most records, active means well fitted inhibition curve with a large enough effect (not every such curve was filed as active); inconclusive means small, poorly fitted or top-dose-only effect, or another doubt; inactive means no such curve, though single readings can be large or run the other way.
SMILES,ALDH1A1 block,HTT ATP protect,RGS12 GoLoco inh,HTT aggregate,PNC assembly inh,HPGD block
O=C(CSc1nnc(-c2ccccn2)n1Cc1ccccc1)N1CCCC1,i,i[10 µM],i,i,i,28µM
CN1CCN(CCCCOc2ccc(F)cc2)CC1,?,i,i,i,?,?
O=NN(Cc1ccc(Cl)cc1)[C@@H](C(=O)O)c1ccccc1,i[13.5 µM],i[10 µM],i[14.2 µM],nt,nt,i
CCn1cc(C(=O)NCc2ccco2)c(=O)c2cc(S(=O)(=O)N3CCc4ccccc4C3)ccc21,20µM,i[0.074 µM],i,i,i,i
S=C(NCc1cccs1)Nc1ccccc1Cl,i,i[0.074 µM],i,i,i,14µM
Cc1ccc2nc(/C(C#N)=C\c3cc(O)ccc3[N+](=O)[O-])[nH]c2c1,i,i,i,i,nt,nt
CCS(=O)(=O)Nc1ccc(C2=NN(C(=O)c3ccco3)C(c3cccc(F)c3)C2)cc1 (stereo not given),?,i,i,i,nt,nt
CCOc1ccc(NC(=O)C2CC(=O)N3CCCN=C3S2)cc1 (stereo not given),14µM,i,i,i,i,i
COc1ccc(C)cc1NC(=O)CN(c1ccccc1F)S(C)(=O)=O,i,i,i,i,i,i
COc1ccc(NC(=O)/C(C#N)=C\c2cc(C)n(-c3ccc(Oc4ccc([N+](=O)[O-])cn4)cc3)c2C)cc1,i,i,i,i,i,28µM
O=c1c2ccccc2nc(SCc2nnc(-c3ccccc3Br)o2)n1-c1ccccc1,i,i[10 µM],i,i,i,i
COC(=O)c1cccc2c1-c1ccccc1/C2=N/O,i,i,i,10µM,i,i
CC1CCc2nc(NC(=O)CN3CCN(Cc4ccc5c(c4)OCO5)CC3)sc2C1 (stereo not given),14.1µM,i[0.074 µM],i,i,i,i
O=C(CCN1CCOCC1)c1ccccc1,0.316µM,i,i,i[9.22 µM],i,i
Cc1cc(C)nc(SCC(=O)OCN2C(=O)c3ccccc3C2=O)n1,10µM,i[10 µM],i,i,?,i
Brc1cc2c(cc1/C=N/Nc1nc(N3CCCC3)nc(N3CCOCC3)n1)OCO2,14µM,i,i,?,?,i
CCSc1ccc(-c2ccco2)nn1,?,i,i,i,nt,nt
FC(F)(F)c1cccc(N2CCN(C(=S)NC3CCCCC3)CC2)c1,i,i[10 µM],i,22.4µM,i,i
CC1=C(C(=O)OCc2ccc3c(c2)OCO3)C(c2ccccc2)NC(=O)N1 (stereo not given),?,i,i,2.82µM,i,i
CCC(C(=O)Nc1cc(Cl)c(OC)cc1OC)c1ccccc1 (stereo not given),20µM,i,i,i,nt,nt
O=C(CSc1nnc(-c2ccccc2Cl)n1Cc1ccco1)Nc1ccc2c(c1)OCCO2,10µM,i[0.074 µM],i,i,-96.2,i
O=C(O)c1ccncc1.O=C(O)c1ccncc1.[NH2-].[NH2-].[Pt],i[13.5 µM],i[10 µM],i[14.2 µM],nt,nt,i
CC1=C(/C=C/C(C)=C/C=C/C(C)=C/C(=O)Oc2c(C)c(C)c3c(c2C)CC[C@@](C)(CCC[C@H](C)CCC[C@H](C)CCCC(C)C)O3)C(C)(C)CCC1,nt,i,nt,i,nt,nt
O=C(CSCc1ccc(Cl)cc1)NN=C1CCCC1,?,nt,i,i,?,i
O=c1/c(=C\c2cc([N+](=O)[O-])cc([N+](=O)[O-])c2O)sc2nc3ccccc3n12,7.94µM,i,i,i,nt,nt
SMILES,ALDH1A1 block,HTT ATP protect,RGS12 GoLoco inh,HTT aggregate,PNC assembly inh,HPGD block
CC(=O)Oc1ccc2ccccc2c1C(NC(=O)Cc1ccccc1)c1ccc(Cl)cc1 (stereo not given),i,i,i,?,i,i
COc1ccc(NC(=O)CSc2nc3c(c(=O)n2-c2ccccc2OC)SCC3)cc1,11.2µM,i[10 µM],i,i,i,i
CCOC(=O)C1=C(C)NC(=O)NC1C (stereo not given),i,i[0.074 µM],i,?,?,i
CCOC(=O)c1sc(NC(=O)c2ccc(C)o2)nc1C,i,i,i,i,i,20µM
CNC(=O)C1=C(C)NC(=S)NC1c1cccs1 (stereo not given),i,i,i,i,nt,nt
COC(=O)Cn1c(C(=O)N(C)C)cc2c1C[C@H]1CN(C(=O)c3ccccc3)[C@@](Cc3ccc(OC)cc3)(C(=O)OC)[C@@H]21,i,i,i,nt,nt,i
COc1ccc(C(=O)c2cc([N+](=O)[O-])ccc2N2CCCC2)cc1,i,i[10 µM],i,i,i,i
CCCCN(C)Cc1c(C(=O)N2CCc3ccccc3C2)nc2ccc(Cl)cn12,?,i[10 µM],i,i[9.22 µM],nt,nt
COc1ccc(-c2coc3cc(O[C@@H]4O[C@@H](CO)[C@@H](O)[C@@H](O)[C@H]4O)cc(O)c3c2=O)cc1,nt,i,nt,nt,nt,nt
CCC(C)[C@@H](N)C(=O)N/N=C/c1ccc2ncccc2c1 (stereo not given in full),?,i[10 µM],i,i,i,i
CCCOc1ccc(C(=O)NCC(C)(C)N2CCOCC2)cc1,i,i,i,i,nt,nt
Cc1c(-c2ccccc2)nc2ccccc2c1C(=O)NCc1cccs1,14µM,i[10 µM],i,i,i,?
Cc1ccc(Cn2nnc3c(=O)n(Cc4cc(C)ccc4C)cnc32)cc1,i,i[10 µM],i,i,i,3.98µM
CN(C)c1ccc(-c2nccc(NCCN3CCOCC3)n2)cc1,?,i,i,nt,nt,?
Cc1csc(NC(=O)c2cc3c(C)nn(Cc4ccccc4Cl)c3s2)n1,?,i[10 µM],i,?,i,?
CN(C)c1ccc(-c2ccncc2)cc1,i,i,i,i,i,i
CCCC1(C)Nc2ccccc2-c2nc3ccccc3n21 (stereo not given),?,i,i,i,-82.0,?
COc1ccc(C=NCC2OCCc3ccccc32)cc1OC (stereo not given),?,i[10 µM],i,i,?,i
O=C(NC1CCCCC1)c1ccc(Cc2nc3ccccc3[nH]2)cc1,i,nt,nt,nt,nt,i
Cc1ccc2c(c1)-c1c(ssc1=S)C(C)(C)N2C(=O)c1ccco1,10µM,i[10 µM],i,i,-100.0,8.91µM
O=C(N/N=C\c1coc2ccccc2c1=O)c1ccco1,1.6µM,i[10 µM],i,i[9.22 µM],nt,nt
COCCn1c(C)cc(/C=C2\NC(=S)N(C)C2=O)c1C,16µM,nt,i,i,?,20µM
COc1ccc2c(c1)O[C@@H](c1ccc3c(c1)OCO3)[C@H](OC(=O)NS(=O)(=O)c1ccc(F)cc1)C2=O,?,i,i,nt,nt,i
CCCCN(C)CC(O)Cn1cc(/C=C/C(=O)c2cccs2)c2ccccc21 (stereo not given),i,i[10 µM],i,i,-100,i
COc1cc(/C=C(/C#N)c2nc3ccccc3c(=O)[nH]2)ccc1O,i,i[10 µM],i,i,i,14.1µM
COCCN(CCOC)c1nc(C)nc2c1nc(-c1ccccc1)n2CCN1CCOCC1,?,i,i,nt,nt,?
CCc1nc(SCC(=O)N2c3ccccc3CC2C)c2c(C)c(C)sc2n1 (stereo not given),i,i,i,?,?,i
Cc1ccc(S(=O)(=O)Cn2nnnc2CN2CCN(C(=O)c3ccco3)CC2)cc1,?,i,i,i,i,i
CCOC(=O)C1(C)/C(=N/Nc2ccc(S(N)(=O)=O)cc2)C(=O)C(=O)N1c1ccccc1 (stereo not given),17.8µM,i,i,i,nt,nt
